# Assay results as given in ChEMBL document CHEMBL3988442, “University of Dundee, Small-Polar-MMV Screening Library” (2021).
# Screen size: about 48,000 compounds; about 13,000 (27%) showed an effect of 50% or more. This is one part of the list.
# Tested on: Wolbachia pipientis
# Test: Anti-Wolbachia Cell-Based Screen
# Format: functional
# Design: scale not given: in the data most compounds retested in dose-response had high values
# Details: 5 µM
row,SMILES,Percent Effect [%]
1,CN1C(=O)C[C@@H]2[C@@H]1CCN2S(=O)(=O)Cc1ccccc1,-5.88
2,CC(c1nncn1C)n1cc(-c2cc(CN3CCCC3)cs2)nn1 (stereo unspecified),2.3
3,COCCC1(C(=O)O)CCCN(Cc2ccccc2OCCO)C1 (stereo unspecified),-7.98
4,COc1ccc(S(=O)(=O)NCCC(O)c2ccoc2)c(C)c1 (stereo unspecified),14.16
5,O=C(NCc1nc(-c2ncccn2)no1)c1ccc(C2CCCO2)s1 (stereo unspecified),1.896
6,CC(NC(=O)Nc1ccc(S(C)(=O)=O)cc1)c1ccc2c(c1)CC(=O)N2 (stereo unspecified),11.72
7,CN1CCN2CCN(Cc3ccccc3Cn3cccn3)CC2C1 (stereo unspecified),-0.2104
8,CCS(=O)(=O)N1CCC2(CCN(Cc3ccc(C)o3)C2)C1 (stereo unspecified),-25.86
9,Cc1nn(C)c(N2CCOCC2)c1CNCc1ccnn1C,142.8
10,CSc1ccc(CN(C(=O)c2cc(=O)[nH]c(=O)[nH]2)C2CC2)cc1,1.499
11,O=C(c1ccc(O)nc1)N1CCc2ccc(O)cc2C1,-1.234
12,OCc1ccc(CNc2ccccc2CN2CCC(O)CC2)o1,-5.459
13,Cc1cc(C(=O)NCc2ccc(N3CCCC(C(N)=O)C3)cc2)no1 (stereo unspecified),-5.438
14,CCCn1cc(C(=O)N2CCCC(c3nccn3CCOC)C2)c(C)n1 (stereo unspecified),0.1706
15,CCn1ncc2c1C(COCC1CC1)N(Cc1nccs1)CC2.O=C(O)C(F)(F)F.O=C(O)C(F)(F)F (stereo unspecified),-10.7
16,Cc1nn(C)cc1NC(=O)CC1CCN(CCc2ccccc2)CC1,168.6
17,CCOC(=O)[C@]12CCCN(Cc3cccs3)C[C@H]1CN(C(C)=O)C2.O=C(O)C(F)(F)F,93.24
18,CCNC(=O)N1CCN(c2nc3ccccc3n2C)CC1,113.5
19,CC(C)OCc1ccccc1CNC(=O)C(C)S(=O)(=O)C(C)C (stereo unspecified),93.94
20,CN1CCOC(CNCc2coc(-c3ccc(Cl)cc3)n2)C1 (stereo unspecified),81.44
21,CNc1ccc(CC2CCCN(Cc3c[nH]cn3)C2)nn1 (stereo unspecified),113.9
22,CCc1noc(C(C)N2CCN(Cc3nnc(C4CC4)o3)CC2)n1 (stereo unspecified),4.733

row,SMILES,Percent Effect [%]
1,COc1ccc(NC(=O)CCC2CCCN(S(=O)(=O)C3CC3)C2)cc1Cl (stereo unspecified),5.788
2,CSc1[nH]nc(NC(=O)c2cccs2)c1C#N,125.8
3,CC(C#N)CN(C)C(=O)CCNC(=O)OC(C)(C)C (stereo unspecified),95.62
4,Cc1ccc(CNC2CCN(CCc3ccncc3)CC2)s1,-7.206
5,COc1ccc(-c2c(C(C)C)nn3c(=N)c(C#N)n[nH]c23)cc1,89.55
6,CN(C)C1CCCN(C(=O)c2cccc(-c3ncc[nH]3)c2)CC1 (stereo unspecified),2.392
7,Cc1cccc(C(C(=O)N2CC(c3cccnc3)C2)N(C)C)c1 (stereo unspecified),-9.21
8,CC(C)(C)c1nc(CN2CCCC2c2nnc3ccccn23)no1 (stereo unspecified),104.6
9,Cc1ccsc1C(=O)N1CC(C(=O)N2CCCC2)C2(CCOCC2)C1 (stereo unspecified),-0.2023
10,COc1ccc(C(C(=O)O)N2CCCN(C3CCCC3)CC2)cc1OC (stereo unspecified),14.25
11,CO[C@H]1CCN(S(=O)(=O)c2cccs2)[C@H]1Cc1ccncc1,-16.22
12,Cc1[nH]nc2ncc(C(=O)N3CCN(CC(C)(C)O)CC3)cc12,-29.67
13,CNCc1ccc([C@@H]2CN(C)C[C@H]2C(N)=O)cc1.Cl,68.94
14,CCC(=O)N1CCCCC1c1nc(CN(C)C(C)=O)cc(N(C)C)n1 (stereo unspecified),86.02
15,CN(C)C(=O)c1ccc(-c2cscn2)cc1,-9.809
16,CCN1CCN(CC(O)c2ccc(OC(F)(F)F)cc2)CC1 (stereo unspecified),1.039
17,CNC(=O)C1(c2cnccn2)CCCN1C(=O)c1ccccc1C (stereo unspecified),116.1
18,Cl.NC(=O)COc1ccc(CNCc2ccc(F)cc2F)cc1,-6.385
19,CCC(=O)N1CCC2(CC1)CC(Oc1ccccc1)CO2 (stereo unspecified),-6.284
20,CN(C)C[C@@H]1CN(C(=O)c2cc(-c3ccccc3)n[nH]2)C[C@@H]1CO,104.8
21,COc1cc(N2CCCC(c3nccn3CCN(C)C)C2)nc(N)n1 (stereo unspecified),-7.598
22,CCc1cc(C(=O)NCC2CCN(Cc3cccc(C)n3)C2)on1 (stereo unspecified),1.32

row,SMILES,Percent Effect [%]
1,CCc1cnc(C)nc1NCc1cnc2c(c1)CCC2,83.93
2,CS(=O)(=O)NC1CCN(Cc2coc(-c3ccccc3)n2)CC1,-0.3699
3,CCc1ccc(NC(=O)C2OC(c3cccs3)=NN2C(C)=O)cc1 (stereo unspecified),3.495
4,Cc1ccc(N2Cc3cnn(Cc4ccc(F)cc4)c3C2)nn1,30.55
5,O=C(NCCc1cccc(Cl)c1)C1CCOCC1,2.096
6,c1ccc(CN2Cc3ccnn3CC(COCc3cccnc3)C2)nc1 (stereo unspecified),-0.5546
7,O=C1CN(C(=O)CSC2CCCc3ccccc32)CCN1 (stereo unspecified),-8.523
8,COc1cccc(S(=O)(=O)Cc2noc(CC(C)C)n2)c1,-0.9778
9,CCSc1ccc(C(=O)Nc2c(C)nn(C(C)C)c2C)cn1,10.44
10,CC(NC(=O)c1cc(C(C)C)[nH]n1)C(=O)Nc1ccccc1 (stereo unspecified),-6.667
11,CCc1cc(NC(=O)C2CCCN(C(=O)c3ccncc3)C2)[nH]n1 (stereo unspecified),100.1
12,COc1ccc(Cl)cc1CS(=O)(=O)Cc1nc(C)no1,9.011
13,COCCOc1ccccc1CNCC1COC2(CCCC2)O1 (stereo unspecified),0.05602
14,Cc1nn(C)c(N2CCOCC2)c1CNCc1ccc(C(C)O)cc1 (stereo unspecified),111.2
15,C[C@H]1CN2C[C@H](O)CC2CN1Cc1ccc2nccnc2c1.Cl (stereo partly specified),75.9
16,Cc1nc(CSCCC(=O)NCC(=O)NC(C)C)cs1,3.002
17,Cc1cc(C(=O)N2CCCC(n3ccnc3)C2)c(C)n1C1CC1 (stereo unspecified),137.5
18,CN(C)CCN(Cc1ccc(Cl)cc1)C(=O)c1ccncc1,-4.798
19,Cc1nc(N2CCOc3ccc(CO)cc3C2)c2c(C)noc2n1,-4.645
20,Cc1cc(=O)n2ncnc2n1CC(O)c1ccccc1 (stereo unspecified),-22.33
21,N#Cc1cccc(CN2C[C@H](OCC3CCOCC3)[C@H]3COC[C@H]32)c1.O=C(O)C(F)(F)F,-3.694
22,Cn1cc(CCNC(=O)NC2CCS(=O)(=O)C2)cn1 (stereo unspecified),-13.02
